# According to PubChem BioAssay AID588458 (Sanford-Burnham Center for Chemical Genomics, 2011):
# Where “and” joins values, the source holds several entries; their conditions need not be identical. Identical values can stand only once. About 3,000 (0.83%) of roughly 360,000 compounds were called active. Many of the other results were omitted from the sample, so actives are more common in it than they were. A number with no mark means an inactive call. Cut-off read from the data, not from the text of the source: active = inhibition above about 50%; inactive = the rest.
# Biological target: DNA (cytosine-5)-methyltransferase 1 (Homo sapiens) (UniProt P26358)
# Assay: inhibition of DNA methyltransferase DNMT1 – biochemical, molecular beacon, fluorescence, HinP1I cleavage, uHTS, primary screen (AID 588458)
# Conditions: at 10 µM, hits give high values
# DNA (cytosine-5)-methyltransferase 1 (Homo sapiens), sequence (P26358 504-1616 limits assumed): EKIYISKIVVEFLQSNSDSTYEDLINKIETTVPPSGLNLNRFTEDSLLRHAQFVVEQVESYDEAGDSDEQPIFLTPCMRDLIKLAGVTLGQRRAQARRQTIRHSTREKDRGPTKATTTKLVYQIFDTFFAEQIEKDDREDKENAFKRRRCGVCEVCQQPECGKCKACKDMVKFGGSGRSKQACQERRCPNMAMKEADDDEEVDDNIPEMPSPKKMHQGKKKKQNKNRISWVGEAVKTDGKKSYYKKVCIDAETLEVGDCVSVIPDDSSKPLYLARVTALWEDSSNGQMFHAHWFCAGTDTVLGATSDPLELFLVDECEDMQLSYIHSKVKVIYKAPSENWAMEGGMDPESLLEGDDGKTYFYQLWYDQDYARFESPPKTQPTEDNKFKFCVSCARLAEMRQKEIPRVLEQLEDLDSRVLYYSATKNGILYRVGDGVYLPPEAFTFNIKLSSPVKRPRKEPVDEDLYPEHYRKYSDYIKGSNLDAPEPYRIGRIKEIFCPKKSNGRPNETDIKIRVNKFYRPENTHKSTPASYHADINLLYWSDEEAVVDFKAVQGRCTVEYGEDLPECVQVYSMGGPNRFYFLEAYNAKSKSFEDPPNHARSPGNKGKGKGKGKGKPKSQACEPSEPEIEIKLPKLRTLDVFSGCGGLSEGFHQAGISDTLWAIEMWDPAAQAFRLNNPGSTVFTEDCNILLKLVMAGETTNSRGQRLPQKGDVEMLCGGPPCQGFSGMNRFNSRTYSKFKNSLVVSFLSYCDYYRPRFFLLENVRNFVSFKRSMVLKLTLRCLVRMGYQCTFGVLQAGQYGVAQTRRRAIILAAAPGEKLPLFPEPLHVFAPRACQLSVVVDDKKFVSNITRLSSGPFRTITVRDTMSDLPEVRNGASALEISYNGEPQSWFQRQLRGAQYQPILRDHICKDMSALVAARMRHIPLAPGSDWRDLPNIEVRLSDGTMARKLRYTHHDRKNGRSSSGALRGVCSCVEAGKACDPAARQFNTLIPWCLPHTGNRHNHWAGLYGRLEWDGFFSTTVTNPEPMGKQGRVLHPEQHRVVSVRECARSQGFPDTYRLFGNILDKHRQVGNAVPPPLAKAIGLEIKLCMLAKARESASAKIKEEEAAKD
row,SMILES,inhibition (reported as % activation of signal)
1,Cc1cc(C)cc(NC(=S)NC2CC3CCCC(C2)N3Cc2cccs2)c1 (stereo not given),-3.24%
2,CC(=NC1CCN(Cc2ccccc2)CC1)c1c(O)n(C)c(=O)n(C)c1=O,2.93%
3,Cc1ccnc(-n2c(C)cc(/C=C3\C(=O)NC(=S)N(C)C3=O)c2C)c1,5.36%
4,O=P(OC1=CCCCC1)(c1ccccc1)c1ccccc1,-0.46%
5,Cc1ccc(-n2c(C)cc(/C=C3\C(=O)NC(=O)N(C)C3=O)c2C)cc1C,29.9%
6,COC(=O)C(O)(c1ccc(NC(=O)c2ccco2)c(OC)c1)C(F)(F)F (stereo not given),2.7%
7,Cc1cc(C=C2C(=O)NC(=O)NC2=O)c(C)n1-c1ccncc1,5.18%
8,COc1cc(C(=O)N2Cc3ccc(Br)cc3-n3nncc3C2)cc(OC)c1OC,3.06%
9,CC1=C(C(=O)Nc2ccccc2)SCCO1,87.4% (active)
10,CC12CCC3C(CCC4CC(=O)CCC43C)C1CC(=NO)C2=O (stereo not given),0.34%
11,COc1ccc(NC(=O)N2Cc3ccccc3-n3nncc3C2)cc1,7.01%
12,Fc1ccc(C2N3CCCN23)cc1 (stereo not given),0.57%
13,CC1=C(C(=O)Nc2ccccc2)S(=O)(=O)CCO1,2.83%
14,Cc1c(C(=O)O)cccc1-n1c(C)cc(/C=C2\C(=O)NC(=O)N(c3ccc4c(c3)OCO4)C2=O)c1C,86.2% (active)
15,COC(=O)C1=C(c2ccc(OCc3ccccc3)cc2)C[C@@H]2CC[C@H]1N2C(=O)NCc1ccc(Cl)cc1,-11.6%
16,CCN1CCN(C(=O)Cc2coc3cc(C)cc(C)c23)CC1,2.55%
17,N#CC1=C(N)Oc2c(c(=O)oc3ccccc23)C1c1ccccc1OC(=O)c1cccs1 (stereo not given),0.68%
18,O=C1NC(=O)N(Cc2ccco2)C(=O)/C1=C\c1ccc(-c2ccc(F)cc2)o1,79.9% (active)
19,O=C1C2(Cl)C3(Cl)C4(Cl)C(Cl)(Cl)C5(Cl)C3(Cl)C1(Cl)C5(Cl)C24Cl (stereo not given),-6.15%
20,Oc1ccc2c3c1OC1[C@H](O)CC[C@@]4(O)[C@@H](C2)N(CC2CC2)CC[C@]314 (stereo not given in full),3.17% and 0.16%
21,CCOC(=O)c1c(-c2ccccc2)oc2ccc(OC(=O)N(C)C)cc12,-3%
22,Cc1cc(-c2ccc(N)c(C)c2)ccc1N,-7.86%
23,CC1CNCCN1c1ccc(Cl)cc1 (stereo not given),-33.5%
24,Cc1cc(/C=C2/C(=O)NC(=O)N(Cc3ccco3)C2=O)c(C)n1-c1ccc(C(=O)O)cc1,51.8% (active)
25,COC(=O)C1=C(c2c(C)noc2C)C[C@@H]2CC[C@H]1N2C(=O)NCc1ccc2c(c1)OCO2,2.7%
26,COc1ccc(N2C(=O)/C(=C/c3ccco3)C(=O)NC2=S)cc1,97.9% (active)
27,Cc1ccc(-c2nc3ccccc3c(=O)n2-c2ccc(Br)cn2)cc1,-0.14%
28,O=C1NC(=O)N(Cc2ccco2)C(=O)/C1=C\c1cccn1CCOc1ccccc1,52.4% (active)
29,CCOC(=O)C(O)(c1ccc(N=Cc2ccccc2O)c(C)c1)C(F)(F)F (stereo not given),0.86%
30,CC(C)n1c(=O)c(C=Nc2ccc(Br)cc2)c(O)n(Cc2ccco2)c1=O,3.48%
